Records with an inconclusive call do not appear. Entries that show only a call come without a potency. The source made the active and inactive calls. Unless noted, the call rests on the fitted dose curve; in most records, active means well fitted curve in the direction sought with a large enough effect; inconclusive means small, poorly fitted or top-dose-only effect, or another doubt; inactive means no such curve, though single readings can be large; an effect the other way counts as inactive or inconclusive.
What was measured:
[1] = target: DNA repair nuclease/redox regulator APEX1 (Homo sapiens) (UniProt P27695); assay: qHTS Validation Assay for Inhibitors of the Human Apurinic/apyrimidinic Endonuclease 1 (APE1) (AID 1705;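 further: TAMRA fluorescence gain over two minutes as APE1 cuts a quenched THF abasic duplex; series mostly up to about 57 µM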)
Outline: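 Activity read as rising fluorescence (598 nm emission, 525 nm excitation) from incision of a TAMRA/BHQ-2 duplex carrying a THF abasic site (50 nM). Compound and enzyme sat 15 min at RT before substrate start; signal change between first and third 60-s reads.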

[2] = Counterscreen for APE1 Inhibitors: Fluorescent Dye Displacement Validation Assay (AID 1707)
Outline: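 Assay buffer: Tris-HCl pH7.5 with 50mM NaCl, 2 mM MgCl2, 0.01% Tween-20. Dye 250 nM, duplex 50 nM final. Readout: decrease in ThO endpoint fluorescence, 480 nm excitation, 540 nm emission.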

[3] = qHTS for differential inhibitors of proliferation of Plasmodium falciparum line D10 (AID 1877);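 further: parasites grown with compound for 72 h before DNA staining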; further: potency means the concentration at half of the fitted maximal effect
[4] = qHTS for differential inhibitors of proliferation of Plasmodium falciparum line Dd2 (AID 1882); conditions: Potency: Plasmodium falciparum Dd2 proliferation inhibition; further: nearly all actives have a fitted effect of over 65% in size; further: potency means the concentration at half of the fitted maximal effect
Outline: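 Dd2-infected erythrocytes (0.3% parasitemia, 2.5% hematocrit final) incubated with compound 72 h at 37 C, 5% CO2; lysed with saponin/Triton buffer containing SYBR Green I, incubated overnight in the dark, then read by fluorescence (485/535 nm). Normalized to 0.29 uM artemisinin and DMSO.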

[5] = target: Ferritin light chain (Equus caballus) (UniProt P02791); assay: qHTS Validation Assay for Identification of Novel General Anesthetics (AID 2323); further: series mostly up to about 77 µM
Outline: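 Competitive displacement of the profluorescent anesthetic 1-AMA (50% saturated, PBS) from 10 uM apoferritin, 10 min, room temperature. Activity is normalized 380/535 nm fluorescence; concentration-response fitted with a four-parameter Hill equation.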

[6] = target: ATP-dependent DNA helicase Q1 (Homo sapiens) (UniProt P46063); assay: qHTS Validation Assay for Inhibitors of RecQ-Like Dna Helicase 1 (RECQ1) (AID 2353)
Outline: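 50 nM RECQ1T1 preincubated 15 min with compound in Tris pH 8.0 buffer with MgCl2, DTT, Tween-20 and 2.5 ug/ml poly(dI-dC); started with 200 nM TAMRA/BHQ-2 forked duplex and 2 mM ATP. Unwinding read as fluorescence (525/598 nm), two reads 2 h apart.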

[7] = Validation screen for small molecules that induce DNA re-replication in MCF 10A normal breast cells (AID 463097); further: nearly all actives have a fitted effect of over 60% in size
Outline: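 Read-out is Hoechst total nuclear intensity by fluorescence scanning imager, flagging increased high-DNA-content nuclei. Compounds were incubated with MCF 10A cells for 48 hr (37 C, 5% CO2) before 40 min staining.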

[8] = Quantitative high throughput screen for delayed death inhibitors of the malarial parasite plastid, 96 hour incubation (AID 488745); further: nearly all actives have a fitted effect of over 70% in size; further: potency means the concentration at half of the fitted maximal effect
Outline: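 Luciferase-expressing P. falciparum in erythrocytes (2% hematocrit, 0.1% parasitemia) incubated with compound for 96 h at 37 C, 5% CO2, in RPMI 1640 with 0.5% Albumax. Growth inhibition read as decreased luminescence.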

[9] = Quantitative high throughput screen for delayed death inhibitors of the malarial parasite plastid, 48 hour incubation (AID 488752); further: nearly all actives have a fitted effect of over 65% in size; further: potency means the concentration at half of the fitted maximal effect
Outline: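 Erythrocytes infected with firefly luciferase-expressing P. falciparum (2% hematocrit, 0.1% parasitemia) cultured with compound for 48 h at 37 C, 5% CO2, in RPMI 1640/0.5% Albumax. Growth inhibition read as loss of luminescence.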

[10] = target: M-phase phosphoprotein 8 (Homo sapiens) (UniProt Q99549); assay: qHTS Validation Assay for Inhibitors for MPP8 Chromodomain Interactions with Methylated Histone Tails (AID 488949); further: nearly all actives have a fitted effect of over 55% in size; further: potency means the concentration at half of the fitted maximal effect
Outline: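 AlphaScreen proximity signal from streptavidin donor and Ni-chelate acceptor beads (10 ug/mL each) reported binding of MPP8 to trimethyl-K9 H3(1-18) peptide, both at 50 nM. The complex formed 30 min before a 30 min compound exposure at room temperature, in PBS pH 7.4.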

[11] = target: Transient receptor potential cation channel subfamily V member 1 (Homo sapiens) (UniProt Q8NER1); assay: HTS Assay for Compounds that Act as Enhancers of the Vanilloid Receptor 1 (AID 488979)
Outline: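 TRPV1-expressing cells loaded with Fluo-8 calcium dye; compounds added and calcium influx read kinetically for 3 min (agonist phase), then capsaicin at EC20 added and read 2 min more for enhancement. Fluorescence ex 480/em 520 nm.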

[12] = target: Thyrotropin receptor (Homo sapiens) (UniProt P16473); assay: qHTS Assay for Antagonists of the Thyroid Stimulating Hormone Receptor (AID 488980); further: series mostly up to about 58 µM
Outline: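 Inhibition of cAMP raised by EC80 TSH (4 nM final) was read by HTRF, with lysate cAMP competing against cAMP-d2 for cryptate antibody after 30 min at room temperature. The cells were transfected HEK293 held in phosphodiesterase inhibitor RO 20-1724 at 70 uM.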

[13] = target: Thyrotropin-releasing hormone receptor (Homo sapiens) (UniProt P34981); assay: qHTS for Small Molecule Agonists and Allosteric Enhancers of Human TRH Receptor: Validation Screen for Agonists (AID 493127;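 active means calcium activation more than 3 SD above the typical response in the agonist read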); conditions: TRH receptor agonist cell assay; at 2 µM; stronger effect = higher value
Outline: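 TRHR cells loaded with fluo-8 calcium dye; FDSS kinetic fluorescence (Ex 480/Em 530) read at 1 s/cycle after 23 nL compound addition. Agonist-mode calcium response recorded before the 10 nM TRH (EC20) addition.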

[14] = target: Galactokinase (Homo sapiens) (UniProt P51570); assay: qHTS Validation Assay for Inhibitors of Human Galactokinase (GALK) (AID 493189)
Outline: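 Inhibition was measured as remaining ATP, detected by luciferase luminescence after a 1 h room-temperature reaction. Final conditions: 5 nM GALK, 100 uM galactose, 35 uM ATP, pH 8.0 HEPES buffer.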

[15] = Validation screen for small molecules that induce DNA re-replication in SW480 colon adenocarcinoma cells (AID 504364)
Outline: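 SW480 cells (250/well) exposed 48 h at 37 C, 5% CO2, then Hoechst-stained 40 min. Nuclear DNA content imaged by fluorescence scanning (405 nm excitation, 500-530 nm emission); re-replication scored as increased nuclei with elevated intensity.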

[16] = target: Voltage-gated inwardly rectifying potassium channel KCNH2 (Homo sapiens) (UniProt Q12809); assay: qHTS Assay for Small Molecule Inhibitors of the Human hERG Channel Activity (AID 588834);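 further: lower thallium flux fluorescence means stronger hERG block; nearly all actives have a fitted effect of over 50% in size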; further: potency means the concentration at half of the fitted maximal effect
Outline: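 Kinetic FDSS fluorescence; U2OS + hERG BacMam (~100 virus particles/cell); FluxOR Tl+ flux; ~10 min cpd; AC50 (Hill).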

[17] = target: Glutathione peroxidase 1 (Homo sapiens) (UniProt P07203); assay: Primary qHTS Assay for Inhibitors of Recombinant Selenoprotein Glutathione Peroxidase 1 (GPX1) (AID 1845191); further: nearly all actives have a fitted effect of over 65% in size
Outline: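 Recombinant GPX1 (10 nM final) was preincubated with compound for 30 min at room temperature, then reacted with 1 mM GSH, 0.5 mM CHP, 0.5 mM NADPH and 100 nM glutathione reductase; NADPH fluorescence (340/450 nm) was read at 0 and 15 min.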

[18] = qHTS drug screen for cell cycle checkpoint inhibitors in PARPi-resistant BRCA-mutant ovarian cancer cell lines. (AID 1963452; calls by dose curve); conditions: PEO1/OlaR viability, CellTiter-Glo luminescence, 96 h, stronger effect = lower value
Outline: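 PEO1, PEO4 and PEO1/OlaR ovarian cancer cells, 600 per well, exposed 96 h at 37C to a dilution series. Viability read by CellTiter-Glo luminescence, normalized to DMSO and empty wells; activity summarized as Z-AUC.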

Galactokinase (Homo sapiens), sequence (P51570 whole entry, looked up): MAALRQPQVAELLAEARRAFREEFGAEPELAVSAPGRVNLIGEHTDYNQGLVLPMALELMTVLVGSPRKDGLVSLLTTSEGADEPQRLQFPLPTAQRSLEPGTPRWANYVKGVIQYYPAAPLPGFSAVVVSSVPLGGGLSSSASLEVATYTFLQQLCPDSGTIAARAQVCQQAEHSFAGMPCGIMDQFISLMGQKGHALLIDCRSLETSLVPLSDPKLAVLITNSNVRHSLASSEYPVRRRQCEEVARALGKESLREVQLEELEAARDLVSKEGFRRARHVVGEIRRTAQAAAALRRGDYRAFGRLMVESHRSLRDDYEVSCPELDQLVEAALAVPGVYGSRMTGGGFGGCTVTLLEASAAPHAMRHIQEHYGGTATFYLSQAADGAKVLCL
DNA repair nuclease/redox regulator APEX1 (Homo sapiens), sequence (P27695 whole entry, looked up): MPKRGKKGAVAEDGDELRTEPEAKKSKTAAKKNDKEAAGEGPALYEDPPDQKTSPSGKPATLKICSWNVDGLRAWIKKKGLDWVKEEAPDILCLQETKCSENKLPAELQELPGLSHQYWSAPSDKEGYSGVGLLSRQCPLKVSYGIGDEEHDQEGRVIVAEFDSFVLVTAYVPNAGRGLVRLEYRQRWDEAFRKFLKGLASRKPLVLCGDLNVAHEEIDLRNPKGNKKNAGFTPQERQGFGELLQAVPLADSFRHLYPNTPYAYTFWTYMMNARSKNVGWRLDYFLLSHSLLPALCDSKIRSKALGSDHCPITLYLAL
M-phase phosphoprotein 8 (Homo sapiens), sequence (Q99549 whole entry, looked up): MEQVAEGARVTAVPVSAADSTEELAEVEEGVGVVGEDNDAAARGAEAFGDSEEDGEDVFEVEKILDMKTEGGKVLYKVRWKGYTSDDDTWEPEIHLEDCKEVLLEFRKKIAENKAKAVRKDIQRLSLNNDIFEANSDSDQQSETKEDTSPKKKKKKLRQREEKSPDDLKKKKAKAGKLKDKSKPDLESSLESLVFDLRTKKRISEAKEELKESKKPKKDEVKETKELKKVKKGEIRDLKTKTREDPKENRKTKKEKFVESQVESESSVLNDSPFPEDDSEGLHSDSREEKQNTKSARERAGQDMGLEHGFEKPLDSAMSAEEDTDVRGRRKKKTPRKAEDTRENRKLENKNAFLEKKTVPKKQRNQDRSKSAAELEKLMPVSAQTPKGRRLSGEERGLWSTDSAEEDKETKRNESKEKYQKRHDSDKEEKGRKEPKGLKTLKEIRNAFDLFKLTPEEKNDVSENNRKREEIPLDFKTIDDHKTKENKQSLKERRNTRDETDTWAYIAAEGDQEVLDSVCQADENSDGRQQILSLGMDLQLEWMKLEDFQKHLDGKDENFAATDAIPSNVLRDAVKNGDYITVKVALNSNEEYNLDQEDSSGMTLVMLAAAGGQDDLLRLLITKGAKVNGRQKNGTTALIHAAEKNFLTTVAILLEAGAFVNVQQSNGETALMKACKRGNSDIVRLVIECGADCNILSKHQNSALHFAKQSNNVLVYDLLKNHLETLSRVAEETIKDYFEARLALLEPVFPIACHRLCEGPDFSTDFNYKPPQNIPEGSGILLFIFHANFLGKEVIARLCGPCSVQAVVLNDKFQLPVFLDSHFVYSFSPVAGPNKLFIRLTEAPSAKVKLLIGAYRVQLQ
Voltage-gated inwardly rectifying potassium channel KCNH2 (Homo sapiens), sequence (Q12809 whole entry, looked up): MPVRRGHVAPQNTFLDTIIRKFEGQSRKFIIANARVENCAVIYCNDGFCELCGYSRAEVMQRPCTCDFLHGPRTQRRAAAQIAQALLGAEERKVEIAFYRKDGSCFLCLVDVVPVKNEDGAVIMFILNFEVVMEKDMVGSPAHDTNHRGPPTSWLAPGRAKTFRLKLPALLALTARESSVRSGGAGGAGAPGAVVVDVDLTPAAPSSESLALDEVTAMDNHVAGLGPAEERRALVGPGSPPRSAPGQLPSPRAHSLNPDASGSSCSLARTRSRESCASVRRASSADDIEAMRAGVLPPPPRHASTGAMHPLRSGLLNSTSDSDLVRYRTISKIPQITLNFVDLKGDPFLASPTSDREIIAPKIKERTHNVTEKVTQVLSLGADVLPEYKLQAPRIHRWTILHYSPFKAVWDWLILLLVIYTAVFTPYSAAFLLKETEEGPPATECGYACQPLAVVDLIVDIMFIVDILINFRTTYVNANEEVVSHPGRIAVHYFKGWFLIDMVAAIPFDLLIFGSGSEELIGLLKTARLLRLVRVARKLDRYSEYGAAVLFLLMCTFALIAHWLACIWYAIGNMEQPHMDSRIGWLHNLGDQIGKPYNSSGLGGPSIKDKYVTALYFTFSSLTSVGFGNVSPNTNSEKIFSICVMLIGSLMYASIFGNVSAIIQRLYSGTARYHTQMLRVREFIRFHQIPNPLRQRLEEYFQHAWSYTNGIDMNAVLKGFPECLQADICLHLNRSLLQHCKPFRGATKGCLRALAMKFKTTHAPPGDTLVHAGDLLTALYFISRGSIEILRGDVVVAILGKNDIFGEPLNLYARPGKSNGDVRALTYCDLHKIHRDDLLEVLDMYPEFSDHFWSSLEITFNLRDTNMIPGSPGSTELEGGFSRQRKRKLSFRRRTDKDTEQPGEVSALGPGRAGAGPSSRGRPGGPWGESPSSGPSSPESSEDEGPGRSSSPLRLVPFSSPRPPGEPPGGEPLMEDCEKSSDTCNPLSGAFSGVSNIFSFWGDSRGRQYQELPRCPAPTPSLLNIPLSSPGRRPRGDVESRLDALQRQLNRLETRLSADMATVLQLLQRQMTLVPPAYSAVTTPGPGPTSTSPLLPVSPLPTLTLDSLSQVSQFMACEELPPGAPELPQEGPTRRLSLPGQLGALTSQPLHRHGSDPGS
ATP-dependent DNA helicase Q1 (Homo sapiens), sequence (P46063 whole entry, looked up): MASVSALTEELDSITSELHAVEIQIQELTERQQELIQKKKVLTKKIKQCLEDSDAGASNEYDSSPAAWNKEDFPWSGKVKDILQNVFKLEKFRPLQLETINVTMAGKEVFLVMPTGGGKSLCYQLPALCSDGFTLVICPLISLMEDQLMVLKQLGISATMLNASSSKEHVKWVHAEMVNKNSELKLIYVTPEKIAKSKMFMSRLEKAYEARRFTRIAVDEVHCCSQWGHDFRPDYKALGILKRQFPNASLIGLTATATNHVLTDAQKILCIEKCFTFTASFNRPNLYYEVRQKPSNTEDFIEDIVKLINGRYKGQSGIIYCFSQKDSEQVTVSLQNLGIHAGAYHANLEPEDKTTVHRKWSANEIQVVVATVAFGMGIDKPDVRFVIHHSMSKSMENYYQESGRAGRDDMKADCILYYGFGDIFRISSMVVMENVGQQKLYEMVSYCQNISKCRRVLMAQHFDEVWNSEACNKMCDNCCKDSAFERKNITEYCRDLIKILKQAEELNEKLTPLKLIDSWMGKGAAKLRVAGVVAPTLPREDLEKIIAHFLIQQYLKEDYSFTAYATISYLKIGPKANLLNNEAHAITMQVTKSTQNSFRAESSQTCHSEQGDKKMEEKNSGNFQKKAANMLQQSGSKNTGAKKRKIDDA
Thyrotropin-releasing hormone receptor (Homo sapiens), sequence (P34981 whole entry, looked up): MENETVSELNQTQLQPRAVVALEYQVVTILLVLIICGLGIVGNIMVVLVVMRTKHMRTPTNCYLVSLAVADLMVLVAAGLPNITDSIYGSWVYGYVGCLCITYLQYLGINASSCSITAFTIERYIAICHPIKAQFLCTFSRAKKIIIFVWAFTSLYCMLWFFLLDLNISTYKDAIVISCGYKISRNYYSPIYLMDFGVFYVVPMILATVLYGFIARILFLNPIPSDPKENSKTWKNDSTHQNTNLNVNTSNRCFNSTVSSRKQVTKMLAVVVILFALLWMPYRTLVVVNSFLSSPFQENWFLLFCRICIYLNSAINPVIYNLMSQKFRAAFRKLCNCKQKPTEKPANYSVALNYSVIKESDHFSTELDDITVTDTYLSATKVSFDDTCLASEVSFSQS
Thyrotropin receptor (Homo sapiens), sequence (P16473 whole entry, looked up): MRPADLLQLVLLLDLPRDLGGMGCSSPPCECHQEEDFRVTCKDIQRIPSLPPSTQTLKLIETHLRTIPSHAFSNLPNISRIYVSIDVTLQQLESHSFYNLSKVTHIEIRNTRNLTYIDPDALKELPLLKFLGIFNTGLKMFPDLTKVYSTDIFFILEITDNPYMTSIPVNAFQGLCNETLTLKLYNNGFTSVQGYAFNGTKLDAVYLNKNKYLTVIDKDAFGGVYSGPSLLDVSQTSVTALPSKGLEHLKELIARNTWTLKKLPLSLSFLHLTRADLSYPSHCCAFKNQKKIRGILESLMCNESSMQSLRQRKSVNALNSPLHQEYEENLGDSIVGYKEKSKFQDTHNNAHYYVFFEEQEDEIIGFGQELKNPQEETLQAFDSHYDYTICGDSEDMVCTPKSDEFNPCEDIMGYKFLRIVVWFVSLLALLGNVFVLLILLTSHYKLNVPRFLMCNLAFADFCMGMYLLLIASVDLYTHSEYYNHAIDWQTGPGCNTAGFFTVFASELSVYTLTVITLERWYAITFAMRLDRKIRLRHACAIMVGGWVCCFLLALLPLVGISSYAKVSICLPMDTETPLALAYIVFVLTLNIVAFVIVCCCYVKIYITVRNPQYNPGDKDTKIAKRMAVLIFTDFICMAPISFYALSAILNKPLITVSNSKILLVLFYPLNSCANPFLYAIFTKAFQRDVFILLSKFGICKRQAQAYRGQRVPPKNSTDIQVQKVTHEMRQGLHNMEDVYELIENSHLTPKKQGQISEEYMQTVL
Ferritin light chain (Equus caballus), sequence (P02791 2-175 limits assumed): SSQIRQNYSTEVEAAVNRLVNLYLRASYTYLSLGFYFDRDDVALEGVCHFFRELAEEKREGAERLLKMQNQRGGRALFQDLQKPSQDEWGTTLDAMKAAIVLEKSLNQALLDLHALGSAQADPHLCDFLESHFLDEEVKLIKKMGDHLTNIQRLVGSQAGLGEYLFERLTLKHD
Glutathione peroxidase 1 (Homo sapiens), sequence (P07203 whole entry, looked up): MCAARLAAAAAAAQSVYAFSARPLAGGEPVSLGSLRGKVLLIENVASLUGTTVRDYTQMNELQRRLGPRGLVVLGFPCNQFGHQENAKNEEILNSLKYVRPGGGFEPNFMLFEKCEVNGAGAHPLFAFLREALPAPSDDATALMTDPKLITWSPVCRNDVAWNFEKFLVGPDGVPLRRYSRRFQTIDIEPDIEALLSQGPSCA

Compound	Potency [1]	Potency [2]	Potency [3]	Potency [4]	outcome [5]	Potency [6]	outcome [7]	Potency [8]	Potency [9]	Potency [10]	outcome [11]	outcome [12]	activation [13]	outcome [14]	outcome [15]	Potency [16]	Potency [17]	Z-AUC [18]	Z-AUC ([18]; measured here: PEO1 parental Z-AUC)	Z-AUC ([18]; measured here: PEO4 Z-AUC)
CSc1nc(N)c2ncn([C@@H]3O[C@H](COP(=O)(O)OP(=O)(O)O)[C@H](O)[C@H]3O)c2n1	inactive	inactive	inactive	inactive	inactive	inactive	inactive	inactive	inactive	inactive	inactive	inactive	17.3% (inactive)	inactive	inactive	inactive	–	–	–	–
NC(=S)c1ccc[n+]([C@@H]2O[C@@H](COP(=O)([O-])OP(=O)(O)OC[C@H]3O[C@@H](n4cnc5c(N)ncnc54)[C@H](OP(=O)(O)O)[C@H]3O)C(O)C2O)c1 (stereo not given in full)	inactive	inactive	inactive	inactive	inactive	inactive	inactive	inactive	inactive	–	inactive	inactive	-0.0625% (inactive)	inactive	inactive	inactive	–	–	–	–
CSc1nc(N)c2ncn([C@@H]3O[C@H](COP(=O)(O)OP(=O)(O)OP(=O)(O)O)[C@H](O)[C@H]3O)c2n1	inactive	inactive	12.6 µM (active)	inactive	inactive	inactive	inactive	inactive	inactive	inactive	inactive	inactive	24.8% (inactive)	inactive	inactive	inactive	–	–	–	–
CN1CCc2cc(Cl)c(O)cc2C(c2ccccc2)C1 (stereo not given)	inactive	inactive	12.6 µM (active)	8.91 µM (active)	inactive	inactive	inactive	–	–	inactive	inactive	inactive	1.12% (inactive)	inactive	inactive	10 µM (active)	–	–	–	–
NC(=S)NCCCC(N)C(=O)O (stereo not given)	inactive	inactive	inactive	inactive	inactive	inactive	inactive	inactive	inactive	20 µM (active)	inactive	inactive	-0.25% (inactive)	inactive	inactive	–	–	–	–	–
COc1ccc(CCNC[C@@H](O)c2ccc(O)cc2)cc1OC	inactive	inactive	inactive	inactive	inactive	inactive	inactive	inactive	inactive	inactive	inactive	inactive	–	inactive	inactive	–	–	–	–	–
NCCCCNS(=O)(=O)c1cccc2c(Cl)cccc12	inactive	inactive	10 µM (active)	–	inactive	inactive	–	–	14.7 µM (active)	inactive	–	inactive	0.5% (inactive)	inactive	–	4.47 µM (active)	–	–	–	–
Nc1nc2c(nc(Br)n2C2O[C@H]3COP(=O)(O)O[C@@H]3C2O)c(=O)[nH]1 (stereo not given in full)	inactive	inactive	–	7.94 µM (active)	inactive	inactive	inactive	–	10.4 µM (active)	inactive	inactive	inactive	0.812% (inactive)	inactive	inactive	–	–	–	–	–
CN(C)C1C(=O)C(C(N)=O)=C(O)[C@@]2(O)C(=O)C3=C(O)c4c(O)ccc(Cl)c4[C@@H](O)C3C[C@@H]12 (stereo not given in full)	inactive	inactive	–	–	inactive	inactive	–	0.738 µM (active)	6.57 µM (active)	inactive	inactive	inactive	1.62% (inactive)	inactive	–	inactive	–	–	–	–
OC[C@H]1O[C@@H](n2cnc3c(NC4CCCC4)ncnc32)[C@H](O)[C@H]1O	inactive	inactive	inactive	inactive	inactive	inactive	inactive	inactive	inactive	inactive	inactive	inactive	-0.438% (inactive)	inactive	inactive	inactive	–	–	–	–
CN1C[C@@H]2c3ccccc3Oc3ccc(Cl)cc3[C@H]2C1	–	–	–	–	–	–	–	–	–	–	–	–	–	–	–	–	inactive	1.28 (inactive)	1.52	1.41
CN1C2CCC1CC(NC(=O)c1nn(C)c3ccccc13)C2 (stereo not given)	inactive	inactive	inactive	inactive	–	inactive	inactive	–	inactive	inactive	inactive	inactive	0.75% (inactive)	inactive	inactive	inactive	–	–	–	–

Reference: PubChem BioAssay (NCATS)
